EWS-Fli inh: blocks EWS/Fli oncoprotein-driven transcription | A673 NR0B1-luciferase reporter, viability-normalised | 350,000 compounds, 0.67% hits | inhibition, % at 12.6 µM;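 active = mean inhibition of at least 50% after viability correction, with every replicate also passing that limit; inconclusive = mean reaches 50% but only one of two replicates passes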;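 also: firefly luciferase signal divided by Alamar Blue viability fluorescence both relative to DMSO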
LGR2 antag: Drosophila LGR2 receptor signaling inhibition | HEK293 LGR2, CRE-luciferase, bursicon-stimulated, 4 h | inhibition, % at 9.99 µM | 380,000 compounds, 0.35% hits | AID 720647;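 active = drop in luminescence signal, shown as inhibition above about 50% in the replicate tests, limit read from the data, passing the limit was not always enough; inconclusive = probably only some replicates passing the limit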;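 also: agonist challenge used bursicon conditioned medium at about half maximal strength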
CFTR F508del cor: CFTR F508del correction in bronchial cells; CFBE cells, YFP halide quenching; stimulated with forskolin plus potentiator P3; % fluorescence drop versus neutral controls; activity (quench increase), % at 7.58 µM; 350,000 compounds, 0.36% hits;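 active = mean added fluorescence quench of at least 8% versus neutral control, with both replicates also reaching 8%; inconclusive = only one of the mean or replicate conditions met; inactive = mean below 8% and not both replicates reaching 8%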;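 also: cells transiently co-express mutant CFTR-F508del with the halide-sensitive YFP; corrector assay measuring rescue of mutant channel to the surface after 24 h compound exposure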
PAX8 inh HTS: lowers PAX8-driven luciferase in RMG-I cells. RMG-I TPO-luciferase reporter, SteadyGlo, 24 h. inhibition, % at 12.6 µM. 360,000 compounds, 1.2% hits. AID 652154;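 active = mean replicate inhibition at least 60% with every replicate also reaching 60%; inconclusive = only one of the two criteria is met; inactive = mean below 60% and not all replicates reaching 60%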;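 also: luciferase light reporting Pax8 driven TPO promoter activity; plate controls were median of neutral control wells for no effect and mitoxantrone controls for full effect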
DNA binder FP: binds DNA displacing acridine orange; shares compounds with EWS-Fli inh; salmon sperm DNA acridine orange fluorescence polarization; AC35, µM (top dose mostly 68 µM), for the others: top-dose activity change, negative = DNA binding; 640 compounds, 2% hits; AID 720586;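 active = fitted curve reaches a 35% signal fall AC35 below twice the sample's top valid tested dose, actives reach about 48 µM in these data; inactive = the rest, including activity in the rising direction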;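 also: lower polarization ratio signals compound binding to DNA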
* marks the source's active call; other numbers are inactive results; u = inconclusive; x = not tested or not shown. In the library only some 1.8% were active in any assay of this set; here they are far more common.

SMILES	EWS-Fli inh	LGR2 antag	CFTR F508del cor	PAX8 inh HTS	DNA binder FP
Cc1sc2nc(CN3CCC(C)CC3)nc(Cl)c2c1C	73*	x	1	0	-19%
COc1cc(C#Cc2c(-c3cncn3C)n(C)c3ccc(-c4ccc(OC)nc4)cc23)cc(OC)c1	17	x	-1	14	x
O=C(Nc1ccc(NC(=O)c2cc3ccccc3o2)cc1)c1ccc2c(c1)OCCO2	58*	1	2	-1	-2%
CCCCN(C(=S)Nc1cccc(C)c1C)c1c(N)n(CCC)c(=O)[nH]c1=O	5	8	-2	9	x
CC1=NN(c2ccc(C)cc2)C(=O)/C1=C\C=C\c1ccccc1	61*	0	-3	3	-13%
CO[C@H]1CN(C)C(=O)c2cc(NC(=O)c3ccc(Oc4ccccc4)cc3)ccc2OC[C@H](C)NC[C@@H]1C	58*	9	-7	36	-18%
Cc1noc(C)c1S(=O)(=O)Nc1ccc2c(c1)C(=O)N([C@H](C)CO)C[C@H](C)[C@H](CN(C)S(=O)(=O)c1cccs1)O2	10	2	-1	9	x
COc1cc(-c2cc(=O)c3ccc(O)cc3o2)cc(OC)c1OC	6	9	1	x	x
Cc1c(-c2nc(-c3ccc(C(C)(C)C)cc3)no2)n(C)oc1=O	56*	-8	-33	19	3.5µM*
Cc1ccc(C(CC(=O)O)Nc2nc(N3CCOCC3)nc(N3CCOCC3)n2)cc1 (configuration not stated)	65*	-4	x	-8	-4%
O=C(Nc1ccc(Cl)c(Cl)c1)N[C@H]1CC[C@H](CCn2cc(C3CC3)nn2)O[C@@H]1CO	17	-7	0	3	x
CCc1ccc(/C=C2\SC(=S)N(CCCC(=O)Nc3cc(C)on3)C2=O)cc1	83*	18	-4	35	-2%
COc1ccc(Cn2cc3c(-c4ccc(F)cc4)nnc-3c3cc(OC)c(OC)cc32)cc1	66*	31	-1	92*	-25%
CCOc1ccc(N=C2C(=O)Nc3ccc(C)c(Br)c32)cc1	52*	-3	-5	2	-8%
C[C@H](CO)N1C[C@H](C)[C@@H](CN(C)CC2CCCCC2)Oc2ccc(NC(=O)Nc3cccc4ccccc34)cc2C1=O	9	-17	-1	x	x
COC(=O)c1c(C)[nH]c(/C=N/Nc2ccccc2)c1C	54*	x	-3	-33	-17%
COc1ccc(NC(=O)C2=NN(C3CCS(=O)(=O)C3)C(=O)CC2)cc1S(N)(=O)=O (configuration not stated)	1	-14	-3	0	x
COc1ccccc1NS(=O)(=O)c1cc(NC(=O)c2cc3ccccc3oc2=O)ccc1C	82*	-15	x	-5	17%
COc1ccc(/C=C(/C(=O)c2cccs2)N2C=CC=CC2=C(C#N)C#N)cc1	79*	x	-1	-8	2%
O=C(NNc1nc2ccccc2s1)Nc1ccc(F)cc1	-83	-82	1	-82	x
Nc1ccc2oc(-c3cc(Br)ccc3Cl)nc2c1	54*	x	0	x	-7%
CN(C)[C@@H]1CCC[C@@H]1OC(=O)C(c1ccccc1)c1ccccc1	87*	7	x	-23	-1%
C[C@H]1O[C@@H](O[C@H]2[C@@H](O)C[C@H](O[C@H]3[C@@H](O)C[C@H](O[C@H]4CC[C@@]5(C)[C@H](CC[C@@H]6[C@@H]5C[C@@H](O)[C@]5(C)[C@@H](C7=CC(=O)OC7)CC[C@]65O)C4)O[C@@H]3C)O[C@@H]2C)C[C@H](O)[C@@H]1O	66*	84*	2	109*	-4%
COC(=O)C[C@@H]1CC[C@@H]2[C@H](COc3ccc(NC(=O)c4ccc(F)c(F)c4)cc3C(=O)N2C)O1	72*	7	3	-4	-2%
c1ccc(Nc2nnc(-c3ccc4c(c3)OCO4)o2)cc1	79*	92*	-2	48	3%
SMILES	EWS-Fli inh	LGR2 antag	CFTR F508del cor	PAX8 inh HTS	DNA binder FP
COc1ccc(CN(C)c2ncnc3sccc23)c(OC)c1OC	63*	0	-2	23	-7%
CCS(=O)(=O)N[C@H]1C=C[C@@H](CC(=O)O)O[C@@H]1CO	x	-5	3	-2	x
Cc1ccc2nc(-c3ccccc3)nn2c1	72*	86*	2	x	-12%
COc1ccc(/C=C2\SC(=O)N(CCCC(=O)Nc3cc(Cl)ccc3C(=O)O)C2=O)cc1	85*	30	-1	53	-10%
COc1ccc(CN(C(=O)/C=C/C(=O)c2ccc(OC)cc2O)C(C(=O)NC2CCCCC2)c2ccncc2)cc1 (configuration not stated)	17	13	1	-9	x
COc1ccccc1C(NC(=O)C1CCN(CCOc2ccc3ccccc3c2)CC1)c1ccccn1 (configuration not stated)	10	6	0	13	x
COCCN(C(=O)COC(=O)/C=C/c1ccccc1Cl)c1c(N)n(Cc2ccccc2)c(=O)[nH]c1=O	15	6	-2	14	x
Cc1ccc(/C=C2\SC(=S)N(CCC(=O)NNC(=O)c3ccccc3O)C2=O)cc1	51*	26	1	-4	5%
O=C(CN1C(=O)NC2NC(=O)NC21)N/N=C/c1ccccc1O (configuration not stated)	-3	-7	1	-14	x
CC(=O)ON=C1C=CC(=C(C#N)c2ccccc2)C=C1	56*	18	-2	71*	0%
CCOc1ccc(NC(=O)COc2ccc(N3CC(C(N)=O)CC3=O)cc2)cc1 (configuration not stated)	-7	-19	7	-9	x
CC(=O)Nc1ccc(OCC(=O)N(CC(C)C)C2CCS(=O)(=O)C2)cc1 (configuration not stated)	68*	x	-1	28	0%
O=c1oc(-c2ccccc2)cc2ccccc12	-110	5	5	x	x
C[C@H]1CCCCO[C@@H](CN(C)CC2CCCCC2)[C@@H](C)CN([C@@H](C)CO)C(=O)c2cc(NS(=O)(=O)c3ccccc3)ccc2O1	13	-5	-1	25	x
COc1ccc2nc(NC(=O)c3ccccc3C(=O)O)sc2c1	3	11	2	14	x
C/C(=N\OCc1cccc(C(=O)O)c1)c1ccc(Cl)cc1	84*	100*	x	81*	-14%
COC(=O)c1ccc(C2NC(=O)CCC2[N+](=O)[O-])cc1 (configuration not stated)	-2	-10	3	-8	x
CN(C)C(=O)c1ccc(-c2ccc([C@@H]3[C@@H](C#N)N(S(C)(=O)=O)[C@H]3CO)cc2)cc1	6	-8	-1	10	x
COC(=O)c1cccc(NC(=O)NC(=O)c2ccc(Cl)cc2)c1	87*	-6	7	-21	-7%
C[C@@H]1CN([C@@H](C)CO)S(=O)(=O)c2ccc(C#Cc3ccncc3)cc2O[C@H]1CN(C)C(=O)C1CCOCC1	70*	-6	0	24	1%
CC(C)NC(=O)Nc1ccc2c(c1)C(=O)N([C@H](C)CO)C[C@@H](C)[C@@H](CN(C)C(=O)c1ccccc1)OCCCC[C@H](C)O2	-5	1	0	-6	x
OC(c1ccc(CN2CCCCC2)cc1)c1ncc(-c2ccccc2F)[nH]1 (configuration not stated)	-12	2	-2	-5	x

Assay outcomes deposited in PubChem BioAssay by Broad Institute.
